Each structure is given as a SMILES string. Out of some 69,000 compounds screened, about 8,600 (12%) showed an effect of 50% or more. The sample as a whole holds a higher share of strong results than the screen did.

This assay deals with Plasmodium berghei. The assay can be described thus: Screen against P. berghei liver stage (PbLuc), transformed with Luciferase, at 10uM. The note with it: tested at 10 uM. It counts as functional, HepG2.
Consider `CC(C)(C)c1nc(CN(Cc2ccccc2Cl)C2CCCC2)no1`, for which the INHIBITION was 9.35%.
As to `CC(C)(NC(=O)c1ccc(-c2ccc(F)cc2)s1)C(N)=O`, the INHIBITION is given as 4.12%.
Then `CN(CCCNC(=O)N1CCCC1c1ccsc1)c1ccccn1` (stereo not drawn), with 52%.
Regarding `Cn1nc(CN2CCCC2)c2c1CN(C(=O)Nc1cccc(F)c1)CC2`, the INHIBITION is 20.1%.
Then `O=C(CCC1CCCC1)NCCn1nc(C2CCNC2)c2cccnc21` (stereo not drawn), with 38.7%.
As for `COc1ccc(C)cc1C(C)NS(=O)(=O)c1ccc2c(c1)CCC(=O)N2` (stereo not drawn), the INHIBITION is given as 54.5%.
Then `CCOCC1CCN(C(=O)C(c2ccc(F)cc2)N(C)C)CC1` (stereo not drawn), with 17.5%.
As to `COCCN1CCC(c2cncc(-c3ccccc3C)n2)CC1`, the INHIBITION is 46%.
Then `O=C1CC2(CCCCN2C(=O)c2ccco2)CN1c1cccnc1` (stereo not drawn), with 76.5%; and `COc1cccc(OCCN2CC[C@@](O)(C3CCOCC3)[C@H](C)C2)c1`, with 49.3%.
Take `CC(C)COc1cccc(-c2nc3c([nH]2)CCNC3)c1`: the INHIBITION turned out to be 41.5%.
Turning to `O=C1CSC(c2ccc(O)c(Cl)c2)c2c(n(C3CCOCC3)[nH]c2=O)N1` (stereo not drawn), the INHIBITION is 15%.
On to `Cc1cc(C)n(-c2cncc(NCCNC(=O)C(C)(C)C)n2)n1`, for which the INHIBITION is listed as 34.9%.
The same measure for `CC1=Nc2c(c(=O)[nH]n2C2CCOCC2)C(c2cccc(Br)c2)S1` (stereo not drawn): 3.95%; for `CC(=O)N1C[C@H](NC(=O)c2ccnc(N)c2)[C@@H](C(C)C)C1`: 19.1%; for `COc1ccc(-n2ncc(C(C)NC3Cc4ccccc4C3)c2C)cc1` (stereo not drawn): 63.8%.
As for `CCc1ccc2ncn(Cc3ncc[nH]3)c(=O)c2c1`, the INHIBITION is 15.2%.
The same measure for `Cc1noc(C(C)N2CCN(c3ccc(C#N)cn3)CC2)n1` (stereo not drawn): -5.78%; for `O=C(CCN1CCc2[nH]nc(C(F)(F)F)c2C1)Nc1ccccc1`: 61.1%; for `CCCN1CCC2(C1)c1ccccc1S(=O)(=O)N2Cc1ccccc1` (stereo not drawn): 68.4%.
With `CCN1CCN(C)C(=O)C12CCN(Cc1csc(C)n1)CC2`, the INHIBITION is reported as -1.28%.
As for `COc1ccc(OCc2nc(C(=O)N3CCCNC(=O)C3)co2)cc1`, the INHIBITION came to 53.6%.
Then `CC(C)c1cc(Br)ccc1NC(=O)NCC(O)CO` (stereo not drawn), with 25.4%.
As for `Cc1cnc2[nH]c(C(F)(F)F)c(CN3CCOCC3)c2c1`, the INHIBITION is -0.232%.
Take `CCN1CC2(CCCCN2C(=O)c2ccsc2)CC1=O` (stereo not drawn): the INHIBITION is given as -8.51%.
Regarding `CC(NCc1ccc(OCC(N)=O)cc1)c1ccc(Cl)cc1Cl` (stereo not drawn), the INHIBITION is on record as 32.2%.
As for `O=C(c1ccoc1)N1CC[C@H]2[C@H]1CCN2CC1CC1`, the INHIBITION is given as -6.05%.
For `CCc1nccn1C1CCCN(C(=O)c2cnc3ccccc3n2)C1` (stereo not drawn), the INHIBITION was 29.2%.
For the molecule `CCN1CCOCC2(CCCN(C(=O)c3conc3C)C2)C1` (stereo not drawn), the INHIBITION amounted to 12.4%.
Then `COCCN(Cc1ccc(F)cc1Cl)C(=O)c1ccc(=O)[nH]n1`, with 16.6%.
Then `COCCNc1ccccc1CNC(=O)NCc1cnc(C)s1`, with 52.1%; and `Cc1ncsc1CN1CC[C@H]2OCC[C@@]2(C(=O)NC(C)C)C1`, with 11.1%; and `Cc1ccc(CN(CCCn2ccnc2)Cc2cnc(N(C)C)nc2)s1`, with -16.5%.
In the case of `O=C(NCCCC(=O)N1CCN(CC2CC2)c2ccccc21)C1CC1`, the INHIBITION was 22.8%.
With `O=C(CCNC(=O)c1ccoc1)Nc1c(F)cccc1F`, the INHIBITION is recorded as -16.7%.
The same measure for `Cc1ccc(CN(CCCn2ccnc2)Cc2ccccc2O)s1`: 54.4%; for `CS(=O)(=O)c1cccc(C(N)c2ccccc2)c1` (stereo not drawn): -19.4%.
Then `O=C(N1CCCC(n2cncn2)C1)C1(c2ccccc2F)CCCC1` (stereo not drawn), with 22.3%.
Then `CN(C)CCNC(=O)c1sccc1N(C)S(=O)(=O)c1ccc(Cl)cc1`, with 54%; and `Cc1cc(N2CCCCC2)c(C#N)c(C)n1`, with 25.2%; and `CCc1nnc(Nc2cccc(C3CCCN(CC(C)(C)C)C3)n2)s1` (stereo not drawn), with -34.6%.
With `COc1ccccc1NC(=O)NCc1nnc(SC)n1C`, the INHIBITION was 8.125%.
As for `CCOCCN1CCC(c2cncc(C)n2)CC1`, the INHIBITION was 10.155%.
Then `CSCc1cc(F)ccc1CNCc1cccnc1`, with 35.4%.
`Cc1cc2cc(C(=O)N3C[C@H](O)[C@]4(CCCO4)C3)ccc2o1`: the INHIBITION is on record as 15.9%.
As to `COCCN1CCC(CNC(=O)C2(c3cccc(C)c3)CC2)C1` (stereo not drawn), the INHIBITION is reported as 11.4%.
Then `CN1CC2(CCN(C(=O)c3cc(-n4cccn4)ccc3Cl)CC2)OC1=O`, with 14.5%; and `O=C(CCN1CCOC(CNc2cccnn2)C1)NC1CCCCC1` (stereo not drawn), with 9.64%; and `CCN1CCCC(O)(CN(C)Cc2c(C)nn(C)c2C)C1` (stereo not drawn), with 42.4%.
Then `CCN(Cc1nc(C)no1)C(=O)C1CC(=O)N(Cc2ccccn2)C1` (stereo not drawn), with -14.1%.
Then `CCc1cc(N[C@H](C(N)=O)C(C)C)n2nc(C)c(C)c2n1`, with 16.3%; and `CN(Cc1nc(CC2CC2)no1)CC1Cc2ccccc2O1` (stereo not drawn), with 12.6%.
For the molecule `CC(C)c1cc(C2CCN(C(=O)Cn3cnnn3)CC2)[nH]n1`, the INHIBITION is on record as 35.1%.
For `CCS(=O)(=O)NCc1nc(C)cc(N2CCCCC2)n1`, the INHIBITION came to 75.2%.
The same measure for `Cn1ncc2c(NC3CCC(N)CC3)nc(C(C)(C)C)nc21` (stereo not drawn): 40.5%; for `CCC(C)(C)C(=O)N1C[C@@H]2C[C@@H](c3nnc(C)[nH]3)O[C@@H]2C1`: 30.5%; for `CCS(=O)(=O)N1CCC(c2nc3ccc(-c4ccccc4)cn3n2)CC1`: 31.8%.
As for `Cc1cccc(NC(=O)NCC2(N3CCOCC3)CCSC2)c1` (stereo not drawn), the INHIBITION worked out at 34.5%.
Take `O=C(COc1cccc2c1CCC2=O)NCc1ccccc1Cl`: the INHIBITION was determined as 50%.
Then `c1csc(-c2noc(CNCCn3cccn3)n2)c1`, with 18.2%; and `Cc1nc(Nc2ncccn2)cc(C2CCCN2C)n1` (stereo not drawn), with 0.301%; and `CSc1nc2ccsc2c(=O)n1CC(=O)NC1CCCC1`, with -58.7%.
The same measure for `CN(CCC(C)(C)O)C(=O)C1CCC(=O)N(Cc2ccc(Cl)cc2)C1` (stereo not drawn): 46.9%.
In the case of `Cc1cc(NC(C)Cc2cccs2)n2nccc2n1` (stereo not drawn), the INHIBITION is 42.1%.
The same measure for `Cn1cc(CC(=O)N2CCCC(c3cc(C(F)(F)F)[nH]n3)C2)cn1` (stereo not drawn): 7.97%.
Then `COc1cccc(CN2CCC(Cc3cnc(CN(C)C)cn3)CC2)c1`, with 25.8%; and `CCN(CCNS(=O)(=O)N1CCOCC1)C(=O)OC(C)(C)C`, with 41.3%; and `CNC(=O)[C@@H]1C[C@@H](N)CN1C1CCN(c2ccccc2F)CC1`, with 61%.
The same measure for `COc1ccc(CN2CCC3(CC2)CCN(CC(=O)N(C)C)C3=O)cc1`: -8.51%.
As for `O=C(CSc1nncs1)N1CCN(Cc2ccc(Cl)cc2)CC1`, the INHIBITION worked out at 87.2%.
For the molecule `c1csc(CN2CC3(CCN(Cc4ccsc4)C3)C2)n1`, the INHIBITION came to 0.542%.
Take `Cn1c(N2CCOCC2)nc2cc(C(=O)N3CCCOCC3)ccc21`: the INHIBITION was found to be -24.6%.
For the molecule `COc1ccc(S(=O)(=O)NCCCc2nnc3nc(C)cc(C)n23)cc1`, the INHIBITION was determined as 74.6%.

The values are drawn from ChEMBL document CHEMBL4513216, “Probing the Open Global Health Chemical Diversity Library for Multistage-Active Starting Points for Next-Generation Antimalarials” (ACS Infect Dis, 2020).
